Measured values published in PubChem BioAssay (Tox21).
Records with an inconclusive call do not appear. Calls of active or inactive are those of the source. Unless noted, calls come from the whole dose curve; as a rule, active = well fitted curve in the direction sought with a large enough effect in the repeat runs; inconclusive = weak or mixed curves; inactive = no such curve, though single readings can be large; an effect the other way counts as inactive or inconclusive.

Experiments:
[1] = qHTS assay to identify small molecule antagonists of the estrogen receptor beta (ER-beta) signaling pathway - cell viability counter screen (AID 1259382);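 note: HEK293T cells carrying ER-beta-UAS-bla reporter stimulated with estradiol; series mostly up to about 92 µM; nearly all actives have a fitted effect of over 55% in size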
Summary of the method: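 ER-beta-UAS-bla HEK293T cells (2,000/well, 2% charcoal-stripped FBS) were pre-incubated 6 hr at 37C, then given compound plus 1nM final 17-beta-estradiol for 16 hr. Viability was read in the same wells by CellTiter-Glo luminescence after 30 min at room temperature.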

[2] = qHTS assay to identify small molecule agonists or antagonists of the thyroid stimulating hormone receptor (TSHR) signaling pathway - wild type cell line counter screen (AID 1259384; calls by dose curve)
Summary of the method: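 Wild-type HEK293 cells were plated 18 h at 37 C/5% CO2, pin-dosed with compound plus Ro20-1724 medium, held 30 min at room temperature, then given cAMP-d2 and anti-cAMP-cryptate; fluorescence was read after 1 h. Fifteen concentrations, triplicate.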

[3] = target: Thyrotropin receptor (Homo sapiens) (UniProt P16473); test: qHTS assay to identify small molecule antagonists of the thyroid stimulating hormone receptor (TSHR) signaling pathway (AID 1259385; calls by dose curve; note: nearly all actives have a fitted effect of over 20% in size)
Sequence of Thyrotropin receptor (Homo sapiens) (P16473 whole entry, looked up): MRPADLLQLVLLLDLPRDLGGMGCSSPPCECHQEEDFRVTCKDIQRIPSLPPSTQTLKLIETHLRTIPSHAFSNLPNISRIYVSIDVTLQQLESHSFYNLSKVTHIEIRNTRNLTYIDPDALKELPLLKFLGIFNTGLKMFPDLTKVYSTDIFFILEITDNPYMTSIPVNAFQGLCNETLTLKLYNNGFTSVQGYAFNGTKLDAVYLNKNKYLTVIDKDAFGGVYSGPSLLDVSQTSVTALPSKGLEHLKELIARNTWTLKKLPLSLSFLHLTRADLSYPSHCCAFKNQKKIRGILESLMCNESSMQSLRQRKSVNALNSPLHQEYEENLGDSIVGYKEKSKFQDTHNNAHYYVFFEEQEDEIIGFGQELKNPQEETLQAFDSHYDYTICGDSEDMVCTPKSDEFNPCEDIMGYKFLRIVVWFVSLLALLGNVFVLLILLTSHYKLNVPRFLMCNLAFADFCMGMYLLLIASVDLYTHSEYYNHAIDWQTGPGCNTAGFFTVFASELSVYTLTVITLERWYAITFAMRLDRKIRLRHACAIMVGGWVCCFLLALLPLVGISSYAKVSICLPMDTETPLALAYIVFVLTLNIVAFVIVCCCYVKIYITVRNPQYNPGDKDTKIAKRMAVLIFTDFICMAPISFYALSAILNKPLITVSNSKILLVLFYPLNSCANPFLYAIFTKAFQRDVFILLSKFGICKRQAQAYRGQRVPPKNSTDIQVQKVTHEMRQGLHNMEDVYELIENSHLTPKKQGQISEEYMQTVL
Summary of the method: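 TSHR-HEK293 cells were plated and held 18 h at 37C/5% CO2, then given compound plus Ro20-1724 and stimulated with TSH at 1.5 ng/mL final. After 30 min at room temperature, cAMP was detected with cAMP-d2/anti-cAMP-cryptate (1 h) by fluorescence.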

[4] = qHTS assay to identify small molecule agonists of the estrogen receptor alpha (ER-alpha) signaling pathway in the presence of an antagonist - cell viability counter screen (AID 1259386);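 note: series mostly up to about 92 µM; cells exposed to compounds for 22 h at 37 °C before the viability read; nearly all actives have a fitted effect of over 30% in size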
Summary of the method: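 VM7Luc4E2 cells (endogenous full-length ER-alpha, 4×ERE-luciferase) were held 5 days in phenol red-free medium with 10% charcoal-stripped FBS, plated, then given 10.0nM ICI-182,780 and compounds at 15 concentrations for 22hr at 37C; viability read by CellTiter-Fluor fluorescence.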

[5] = target: Progesterone receptor (Homo sapiens) (UniProt P06401); test: qHTS assay to identify small molecule agonists of the progesterone receptor (PR) signaling pathway (AID 1346784; calls by dose curve; note: nearly all actives have a fitted effect of over 30% in size)
Sequence of Progesterone receptor (Homo sapiens) (P06401 whole entry, looked up): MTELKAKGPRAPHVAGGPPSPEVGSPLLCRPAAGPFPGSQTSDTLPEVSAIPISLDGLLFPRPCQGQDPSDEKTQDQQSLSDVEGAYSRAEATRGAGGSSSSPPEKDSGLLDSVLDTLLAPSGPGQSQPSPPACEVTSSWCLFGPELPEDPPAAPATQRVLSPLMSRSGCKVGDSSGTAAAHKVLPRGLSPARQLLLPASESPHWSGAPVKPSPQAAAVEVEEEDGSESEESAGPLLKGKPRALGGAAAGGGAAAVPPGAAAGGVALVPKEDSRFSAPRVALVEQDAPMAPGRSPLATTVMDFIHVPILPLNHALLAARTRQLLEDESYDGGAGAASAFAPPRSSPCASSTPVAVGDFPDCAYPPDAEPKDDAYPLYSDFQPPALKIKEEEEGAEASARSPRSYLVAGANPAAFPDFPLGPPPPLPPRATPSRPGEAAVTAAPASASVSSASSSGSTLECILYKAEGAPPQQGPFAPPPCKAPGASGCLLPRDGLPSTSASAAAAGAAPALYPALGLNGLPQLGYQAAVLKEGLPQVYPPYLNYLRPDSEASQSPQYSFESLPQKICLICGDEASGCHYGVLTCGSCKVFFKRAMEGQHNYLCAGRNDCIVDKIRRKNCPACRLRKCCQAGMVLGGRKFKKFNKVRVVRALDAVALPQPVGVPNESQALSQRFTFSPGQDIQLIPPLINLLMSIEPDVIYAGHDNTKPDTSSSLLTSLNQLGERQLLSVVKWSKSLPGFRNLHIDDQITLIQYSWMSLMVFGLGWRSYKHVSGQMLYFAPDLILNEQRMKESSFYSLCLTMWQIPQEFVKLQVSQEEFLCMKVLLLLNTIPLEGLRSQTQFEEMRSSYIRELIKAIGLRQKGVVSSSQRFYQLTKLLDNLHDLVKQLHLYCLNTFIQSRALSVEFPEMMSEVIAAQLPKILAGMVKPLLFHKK
Summary of the method: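 PR-UAS-bla HEK 293T cells carrying a UAS-driven beta-lactamase reporter were seeded in medium with 2% charcoal-stripped FBS, preincubated 6 hr at 37C, then exposed to compounds in DMSO for 16 hr; agonism was read by LiveBLAzer B/G FRET fluorescence.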

[6] = qHTS assay to identify small molecule antagonists of the progesterone receptor (PR) signaling pathway - cell viability counter screen (AID 1346798); note: series mostly up to about 92 µM; nearly all actives have a fitted effect of over 50% in size
Summary of the method: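 PR-UAS-bla HEK293T cells in medium with 2% charcoal-stripped FBS were treated with compounds plus R5020 for 16 hr at 37C. Cell viability was then read by CellTiter-Glo luminescence after 30 min at room temperature in the same wells.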

[7] = qHTS assay to identify small molecule agonists of the progesterone receptor (PR) signaling pathway - cell viability counter screen (AID 1346799; calls by dose curve; note: nearly all actives have a fitted effect of over 45% in size)
Summary of the method: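 PR-UAS-bla HEK293T cells, 3,000 per well in medium with 2% charcoal-stripped FBS, were preincubated 6 hr at 37C, then exposed to compounds for 16 hr; viability was read as CellTiter-Glo luminescence after 30 min at room temperature.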

[8] = qHTS assay to identify small molecule antagonists of the TGF-beta/Smad signaling pathway - cell viability counter screen (AID 1346824); note: nearly all actives have a fitted effect of over 50% in size
Summary of the method: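 SBE-bla HEK 293T cells were plated overnight at 37 C, then given compounds in DMSO plus TGF-beta1 (added as 0.25 ng/mL solution) for 5 hr. After the bla read, CellTiter-Glo was added to the same wells and luminescence read after 30 min at room temperature.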

[9] = target: Progesterone receptor (Homo sapiens) (UniProt P06401); test: qHTS assay to identify small molecule antagonists of the progesterone receptor (PR) signaling pathway (AID 1346795; active = well fitted inhibition curve with a large enough effect in the signal ratio in the repeat runs, not every such curve was filed as active; the % refers to the signal ratio)
Summary of the method: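 PR-UAS-bla HEK293T cells carrying a UAS-driven beta-lactamase reporter were plated in medium with 2% charcoal-stripped FBS and rested 6 hr at 37C. Compounds were added with 1 nM R5020 (final) for 16 hr, then FRET substrate loaded 2 hr at room temperature.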
% is set by controls: 0 for no effect and ±100 for the full control effect.

CCCCCCCCCOCC1CO1 (centres undefined)
inactive: outcome [1] | outcome [2] | outcome [3] | Potency [4] | Potency [5] | Potency [6] | Potency [7] | outcome [8]

C=C(C)C(=O)OC1CC(C)CC(C)(C)C1 (centres undefined)
inactive: outcome [1] | outcome [2] | Potency [4] | Potency [5] | Potency [9] | Potency [6] | Potency [7] | outcome [8]

O=S(=O)(O)c1cc(O)ccc1O
inactive: outcome [1] | outcome [2] | outcome [3] | Potency [4] | Potency [5] | Potency [9] | Potency [6] | outcome [8]

O=c1[nH]c(=O)c2ccccc2o1
inactive: outcome [1] | outcome [2] | Potency [4] | Potency [5] | Potency [9] | Potency [6] | outcome [8]

C=C(C)[C@@H]1CC[C@@H](C)C[C@@H]1O
inactive: outcome [1] | outcome [2] | Potency [4] | Potency [5] | Potency [9] | Potency [6] | Potency [7] | outcome [8]

CCCCC(C)C(=O)O (centres undefined)
inactive: outcome [1] | outcome [2] | outcome [3] | Potency [4] | Potency [5] | Potency [9] | Potency [6] | outcome [8]

c1ccc(CNc2ncnc3nc[nH]c23)cc1
inactive: outcome [1] | outcome [2] | outcome [3] | Potency [4] | Potency [5] | Potency [9] | Potency [6] | outcome [8]

CCCCC[Si](OCC)(OCC)OCC
inactive: outcome [1] | outcome [2] | Potency [4] | Potency [5] | Potency [9] | outcome [8]

O=C(O)Cc1cccc(-c2cc(CCCCCCc3ccc(O[C@H]4O[C@H](CO)[C@@H](O)[C@H](O)[C@@H]4O)c(-c4cccc(CC(=O)O)c4)c3)ccc2O[C@H]2O[C@H](CO)[C@@H](O)[C@H](O)[C@@H]2O)c1
inactive: activity change, negative = cytotoxicity [1] 7.67% [at 0.349 µM] | cAMP activity change [2] -6.17% [at 0.349 µM] | activity change, negative = inhibition [3] -1.92% [at 0.349 µM] | activity change, negative = cytotoxicity [4] 4.6% [at 0.349 µM] | activation [5] 1.15% [at 0.349 µM] | activity change, negative = inhibition [9] 0.629% [at 0.348 µM] | activity change, negative = cytotoxicity [6] 8.15% [at 0.348 µM] | viability change, negative = cytotoxic [8] 10.9% [at 0.29 µM]

CCCCC/C=C/CC(=O)OC
inactive: outcome [1] | outcome [2] | outcome [3] | Potency [4] | Potency [5] | Potency [6] | Potency [7] | outcome [8]

CC(C)COC(=O)CCCCC(=O)OCC(C)C
inactive: outcome [1] | outcome [2] | Potency [4] | Potency [5] | Potency [9] | Potency [6] | Potency [7] | outcome [8]

CCCC(C)CC (centres undefined)
inactive: outcome [1] | outcome [2] | outcome [3] | Potency [4] | Potency [5] | Potency [9] | Potency [6] | Potency [7] | outcome [8]

NC(Cc1c[nH]c2ccccc12)C(=O)O (centres undefined)
inactive: outcome [1] | outcome [2] | outcome [3] | Potency [4] | Potency [5] | Potency [9] | Potency [6] | Potency [7] | outcome [8]

CCCCCCCCCCCCCCCC(=O)NCCO
inactive: outcome [1] | outcome [2] | outcome [3] | Potency [4] | Potency [5] | Potency [9] | Potency [6] | Potency [7] | outcome [8]

CCC(=O)OCCC(C)CCC=C(C)C (centres undefined)
inactive: outcome [1] | outcome [2] | Potency [4] | Potency [5] | Potency [9] | Potency [6] | Potency [7] | outcome [8]

CCOC(=O)OCC/C(SC(=O)OCC)=C(\C)N(C=O)Cc1cnc(C)nc1N
inactive: outcome [1] | outcome [2] | outcome [3] | Potency [4] | Potency [5] | Potency [9] | Potency [6] | Potency [7] | outcome [8]

COc1cc2c3cc1Oc1cc(ccc1O)C[C@@H]1c4c(cc(OC)c(O)c4Oc4ccc(cc4)C[C@@H]3N(C)CC2)CC[N+]1(C)C
inactive: outcome [1] | outcome [2] | Potency [4] | Potency [5] | Potency [9] | Potency [6] | Potency [7] | outcome [8]

O=C(O)c1ccccc1C(=O)OCc1ccccc1
inactive: outcome [1] | outcome [2] | Potency [4] | Potency [5] | Potency [9] | Potency [6] | Potency [7] | outcome [8]

C[C@H](CCC(=O)NCC(=O)O)[C@H]1CC[C@H]2[C@@H]3[C@H](O)C[C@@H]4C[C@H](O)CC[C@]4(C)[C@H]3C[C@H](O)[C@]12C
inactive: outcome [1] | outcome [2] | outcome [3] | Potency [4] | Potency [5] | Potency [9] | Potency [6] | outcome [8]

NS(=O)(=O)c1cc2c(cc1Cl)NC(CC1CCCC1)NS2(=O)=O (centres undefined)
inactive: outcome [1] | outcome [2] | outcome [3] | Potency [4] | Potency [5] | Potency [9] | Potency [6] | Potency [7] | outcome [8]

O=C1c2ccccc2-c2ccccc21
inactive: outcome [1] | outcome [2] | outcome [3] | Potency [4] | Potency [5] | Potency [9] | Potency [6] | Potency [7] | outcome [8]

c1ccccc1
inactive: outcome [1] | outcome [2] | outcome [3] | Potency [4] | Potency [9] | Potency [6] | Potency [7] | outcome [8]
